# Measured values published in PubChem BioAssay AID1345082 (National Center for Advancing Translational Sciences (NCATS), 2018).
# The whole screen tested about 94,000 compounds, of which about 4,000 (4.3%) were called active. Entries that show only a call come without a potency. Inconclusive results (about 29%) are left out. Calls come from the whole dose curve; as a rule, active = well fitted inhibition curve with a large enough effect; inconclusive = small, poorly fitted or top-dose-only effect; inactive = no such curve, though single readings can be large or run the other way. This excerpt belongs to a sample that is enriched for actives.
# Experiment: Cytotoxic Profiling in NIH 3T3 Cell Line of Diverse Libraries Using Quantitative High-Throughput Screening; note: nearly all actives have a fitted effect of over 55% in size
# Settings: NIH 3T3 viability, CellTiter-Glo ATP luminescence, 48-72 h; series mostly up to 96.7 µM
# From the text: Cell-based phenotypic screening is a commonly used approach to discover biological pathways, novel drug targets, chemical probes and high-quality hit-to-lead molecules. Many hits identified from high-throughput screening campaign are ruled out through a series of follow-up potency, selectivity/specificity, and cytotoxicity assays. Prioritization of molecules with little or no cytotoxicity for a more in-depth downstream evaluation influence the future direction of projects, so cytotoxicity profiling of the screening libraries at early stage is essential for increasing the likelihood of candidate success. In this study, we analyzed results from a cell-based cytotoxicity screening campaign, comprising nearly 10,000 compounds in NCATS annotated libraries, and over 100,000 compounds in a diversity library, evaluated in four normal cell lines (HEK 293, NIH 3T3, CRL-7250 and HaCat) and a cancer cell line (KB 3-1, a HeLa subline) with overall screening outcomes, hit rates, pan-activity and selectivity. For the annotated library, we also examined the primary targets and mechanistic pathways regularly associated with cell death. To our knowledge, this is the first study to use high-throughput screening to profile large libraries for cytotoxicity assessment in both normal and cancer cell lines. In summary, the results generated here constitutes a valuable resource for the scientific community and provides insight on identifying cytotoxic compounds with particular mechanisms of action, and prioritizing compounds with suitable cytotoxicity profile for further evaluation.
# NIH 3T3 cells were seeded into white 1536-well plates using a Multidrop Combi peristaltic dispenser (ThermoFisher, Waltham, MA) at a density of 400 cells/well in 5 uL of medium respectively. A pintool (Kalypsys) was used to transfer 23 nL of compound solution to the 1536-well assay plates. After 48 or 72 hr incubation at 37 degree Celsius, 5% CO2 and 95% humidity, 2.5 uL of CellTiter-Glo (Promega) was dispensed into each well using a dispenser (Aspect Automation, St. Paul, MN) with solenoid valves (Lee Valves, Westbrook CT). Plates were left at room temperature for 10 min before imaging the ATP-coupled luminescence using a ViewLux microplate imager (PerkinElmer, Waltham, MA).
# Potency is the fitted concentration of half-maximal effect.
row,SMILES,Potency
1,O=C1NC(=NC2CCCCC2)C2(CCN([S+](=O)([O-])c3ccccc3)C2)N1c1cccnc1 (stereo not given),inactive
2,COc1ccccc1N1CCN(C(=O)C[C@@H]2C[C@@H](C(C)C)[C@H](CO)C=C2C)CC1,100 µM (active)
3,O=C(Nc1cc(F)ccc1F)N1CCC(Oc2ncccc2C(=O)N2CCCCC2)C1 (stereo not given),inactive
4,O=[S+]([O-])(c1ccccc1)N1CCCC2(CC(c3ccccn3)=NO2)C1 (stereo not given),inactive
5,Cn1ccc(Nc2cc3c(cn2)CN(CCc2ccccc2)CCN3)n1,79.4 µM (active)
6,Cc1cccc(OCCc2noc(C3CCCN3C(=O)c3ccnn3C)n2)c1 (stereo not given),inactive
7,COc1ccc(Cn2c(C3CCN(C(=O)Cc4ccsc4)CC3)n[nH]c2=O)cc1,inactive
8,CN(C)c1cccc(-c2ncc3c(n2)OCCN(Cc2ccc(F)cc2F)C3=O)c1,inactive
9,COc1ccc2[nH]cc(CCNC(=O)CC3=C4CCCCC4N(C)C3=O)c2c1 (stereo not given),inactive
10,Fc1ccc(CN2CCOC[C@H]2c2ncc(-c3cccnc3)[nH]2)cc1,inactive
11,CC(=O)NCCC(=O)N1Cc2ccccc2CC2(CCCCN2CC2CCNC2)C1 (stereo not given),inactive
12,CNC(=O)c1cc(C2CC2)nc2onc(C3CCCN(C(=O)OC)C3)c12 (stereo not given),inactive
13,O=C(c1cnccn1)N1CCC[C@H](n2c(=O)n(CC3CC3)c3cccnc32)C1,inactive
14,C=CCC1(C(=O)O)CCCN(Cc2cn[nH]c2C(=O)O)C1 (stereo not given),inactive
15,CC1(C)[C@H](Cc2cc(CN3CCCCC3)on2)C[C@@H]1NS(C)(=O)=O,inactive
16,CC(C)C(=O)N1CCOc2ccc(CN3CCc4ccccc4C3)cc2C1,inactive
17,O=C(c1ccsc1)N1CCCCCC1c1nnc(-c2ccccc2)o1 (stereo not given),inactive
18,CC(=O)N1CCN(C(=O)c2ccc3nc(-c4ccncc4)oc3c2)CC1,inactive
19,COc1ccccc1CN1CC[C@@H](CO)N(C)c2ncccc2C1,35.5 µM (active)
20,O=C(C1CCOC1)N1CCC(N(Cc2ccccc2)C2CCOCC2)CC1 (stereo not given),inactive
21,Cc1noc(C)c1[S+](=O)([O-])N1CCC2(CC(C(C)C)=NO2)C1 (stereo not given),inactive
22,Cc1ccc(CN2CCOC[C@H]2c2ncc(-c3cccc(F)c3)[nH]2)cc1,79.4 µM (active)
23,O=c1[nH]c(C2CCCN([S+](=O)([O-])c3cccc(C(F)(F)F)c3)C2)nn1-c1ccc(F)cc1 (stereo not given),inactive
24,Cc1ccc(CNC(=O)C2CCN(C(=O)c3ncn4c3COC(c3ccc(F)cc3)C4)CC2)cc1 (stereo not given),inactive

row,SMILES,Potency
1,COc1ccc(CNC(=O)Cc2c[nH]c3ncc(-c4ccccc4)cc23)cc1OC,39.8 µM (active)
2,CC1=C[C@@H](CN(CC2CC2)CC2CC2)[C@H](C(C)C)C[C@H]1Cc1nc2c(C)cccc2[nH]1,79.4 µM (active)
3,COc1ccc(CC(=O)NC[C@@H]2C=C(C)[C@H](Cc3nc4ccncc4[nH]3)C[C@H]2C(C)C)cc1,inactive
4,COc1ccc(-c2cc(-c3cccc4[nH]ncc34)cn3cncc23)cn1,14.1 µM (active)
5,CCCN1CC(Oc2ccc(-c3noc(C4CC4)n3)cc2)C1,inactive
6,CC(C)c1noc(-c2ccn3c(CNC(=O)c4ccc5ccccc5n4)nnc3c2)n1,inactive
7,Cc1ccccc1NC(=O)Nc1ccnn1C1CCN(C(=O)CCN)CC1,inactive
8,CNc1nc(C(=O)NCc2ccc3[nH]c(-c4ccc(F)cc4)c(C)c3c2)cs1,50.1 µM (active)
9,COCCn1ncc(N2CCCC(CC(=O)NCc3cccc(C)c3)C2)cc1=O (stereo not given),inactive
10,O=C(O)C[C@@H]1CCN(C(=O)Nc2ccccc2)C[C@@H]1CC1=NCCc2cc(F)ccc21,inactive
11,N#Cc1cccc(NC(=O)O[C@@H]2CO[C@H]3[C@@H]2OC[C@@H]3Nc2nccc(-c3ccccc3)n2)c1,35.5 µM (active)
12,COc1ccc(NC(=O)CC2CCOCC2)cc1,inactive
13,O=C(C1CCCC1)N1C[C@@H](CO)[C@H](c2ccncc2)C1,inactive
14,CCN1C(=O)CCN(C(=O)NCCCOC)CC12CCOCC2,inactive
15,COCc1cc(=O)n(CC(=O)NCc2ccc(C)cc2)c(N2CCOCC2)n1,inactive
16,COc1ccccc1C(=O)N1CCC2(CC1)C(=NC1CCCCC1)NC(=O)N2c1cccnc1,inactive
17,CC(C)(C)c1ccc(C(=O)N2C[C@@H](CO)[C@H](c3ccccn3)C2)cc1,inactive
18,CCc1nc2nccc(-c3ccco3)n2n1,inactive
19,COc1ccc(-c2ncc3c(n2)OCCN(Cc2ccccc2)C3=O)cn1,35.5 µM (active)
20,COc1ccc(CN2CCN3C(=O)N(c4ccccc4)C[C@H]3C2)cn1,inactive
21,CN1CCC(NC(=O)C2CCCN(S(=O)(=O)c3ccccc3)CCC(=O)NCC2)CC1 (stereo not given),inactive
22,O=C(CN1CCCC1=O)NCC1Cn2cccc2C(=O)N1Cc1ccccc1 (stereo not given),inactive
23,COc1ccc(CNC(=O)CC[C@@H]2CNC(=O)[C@@H]3C[C@H](NC(=O)Nc4ccsc4)CN23)cc1,inactive
24,CC(C)(C)NC(=O)N1CCCC(c2nc(CCOCC3CCOCC3)no2)C1 (stereo not given),inactive

row,SMILES,Potency
1,COc1ccc(-c2cc(C[C@H]3CNCC[C@H]3CC(=O)NCCN(C)C)no2)cc1,inactive
2,CCn1cc(Cl)c(C(=O)N2CCCn3cc(-c4ccccc4)nc32)n1,inactive
3,COc1cccc([S+](=O)([O-])N2CCC3(CC2)C(=O)NN=C3c2ccncc2)c1,inactive
4,c1cncc(-c2cnc([C@@H]3COCCN3Cc3cnc4ccccc4c3)[nH]2)c1,inactive
5,COc1ccc(-c2ccc3ncc(Nc4ccc(C(F)(F)F)cc4)n3n2)cn1,79.4 µM (active)
6,O=C(Nc1cccnc1)c1ccc2c(c1)OCCN(Cc1ncccn1)C2,inactive
7,COc1cccc(C(=O)N2CCC(Cc3nc(-c4cnccn4)no3)CC2)c1,inactive
8,COCC(=O)N[C@H]1CO[C@H]2[C@@H]1OC[C@@H]2Nc1nccc(C(C)(C)C)n1,inactive
9,CN1CCN([C@H]2CCN(C(=O)Cc3cccc(O)c3)C[C@H]2CCCO)CC1,inactive
10,CC(=O)/C=C/C1=CC(C)(C)COc2ccc(O)cc21,25.1 µM (active)
11,COc1ccc(Cn2c(=O)c(C(=O)N3CCN(C(=O)Nc4ccccc4)CC3)nc3cccnc32)cc1,inactive
12,Cc1cccc(C)c1-c1nc(C(=O)NCc2ccc(F)cc2)n2ccccc12,inactive
13,COc1ccc(NC(=O)O[C@@H]2CO[C@H]3[C@@H]2OC[C@@H]3NC(=S)Nc2cccc3ccccc23)cc1,inactive
14,COc1ccc(N2Cc3c(NCc4cccs4)ncnc3N(C)CC2=O)cc1,inactive
15,Cn1c(=O)n([C@H]2CCCN(C(=O)C3CC=CC3)C2)c2ncccc21,inactive
16,O=C([C@H]1C[C@@H](F)CN1S(=O)(=O)c1ccc(F)c(Cl)c1)N1CCOCC1,inactive
17,O=C1Nc2ccccc2CC12CCN2Cc1cncs1 (stereo not given),inactive
18,Cn1cnc(S(=O)(=O)N[C@H]2CCN(C(=O)CSCC(=O)O)[C@H](C(=O)N[C@H](Cc3ccccc3)C(N)=O)C2)c1,inactive
19,O=[S+]([O-])(c1cccc(C(F)(F)F)c1)N1CCC2(CCN(CCc3ccccc3)c3ccccc3O2)CC1,inactive
20,Cc1cc(C(=O)N2CC[C@@H]3CN(Cc4ccccc4)[C@@H]3C2)nn1C,inactive
21,CC(=O)c1cccc(NC(=O)Cn2c(-c3ccc(Cl)cc3)nc(C)cc2=O)c1,inactive
22,O=C(c1nc2sccn2c1CN1CCCC(CO)C1)N1CCCCC1 (stereo not given),inactive
23,COc1ccccc1CN(C(=O)c1cccc(-c2noc(C)n2)c1)C1CC1,inactive
24,CCCn1ncc(C(=O)NCC2(O)CCCNC2)c1C (stereo not given),inactive

row,SMILES,Potency
1,CN(Cc1ccccc1)Cc1cc(CC2(NCc3ccc(CO)o3)COC2)no1,inactive
2,O=C1c2c(nc(COc3ccccc3)n2Cc2ccccc2)NCCN1Cc1cccc(Cl)c1,28.2 µM (active)
3,O=C(NCC1CC1)c1ccc2nnc(CC3CC3)n2c1,inactive
4,Cc1ccc(-n2nc3n(c2=O)CCN(C(=O)C(C)(C)C)C3)cc1,50.1 µM (active)
5,COc1ccc2[nH]c(C(=O)N3C[C@@H](Oc4ccccc4)C[C@H]3C(=O)N3CCCC3)cc2c1,inactive
6,CN1[C@@H](CCC(=O)N2CCOCC2)CNC(=O)[C@@H]2[C@H]1CCN2Cc1ccc(S(C)(=O)=O)cc1,inactive
7,COc1ccccc1C(=O)N1CCCN(CCc2ccccc2)c2ccccc21,31.6 µM (active)
8,Cc1cccc(C)c1NC(=O)N(C)CC1CCOCC1,inactive
9,O=C1NCCCCCN(C(=O)NCCc2ccccc2)[C@H]2CCC[C@@H]12,inactive
10,Cc1nn(-c2ccc(C(C)C)cc2)c(C)c1[C@@H]1C=C[C@@H](NC(=S)NCC(C)C)C1,22.4 µM (active)
11,Cc1ccc2nc3n(c2c1)[C@@H](CNC(=O)c1ccc(C#N)cc1)COC3,89.1 µM (active)
12,Cc1ccncc1C(=O)N1CCC2(CC1)CC(c1ccccc1)C(=O)N2C (stereo not given),inactive
13,O=C(O)CCn1ncc2cc(OC3CCN(C(=O)C4CCCC4)CC3)ccc21,44.7 µM (active)
14,O=C(c1cc2ccccc2o1)N1CCC2(CNS(=O)(=O)c3cnccc3O2)C1 (stereo not given),inactive
15,CC(C)(C)OCC1CN(Cc2cccs2)C(=O)c2cccnc2O1 (stereo not given),inactive
16,CCN(C1CCOCC1)C1CN(C(=O)C2CC2)C1,inactive
17,O=C(Nc1ccccc1)N1CCC(C(=O)N2CCC(N3CCOCC3=O)CC2)CC1,inactive
18,Cc1noc(C)c1[S+](=O)([O-])N1CCCC2(CC(Cc3ccccc3)=NO2)C1 (stereo not given),inactive
19,COc1ccc(CN2CCC3(CC2)OCCN(Cc2ccccc2F)C3=O)cc1O,inactive
20,COc1ccc(CCc2nc(NC(=O)Cn3nc4c(cc3=O)CCCCC4)n[nH]2)cc1,inactive
21,O=C(C[C@@H]1CCNC[C@@H]1Cc1cc(-c2ccc(F)cc2)on1)NCCN1CCOCC1,inactive
22,O=c1[nH]c(C2CCN(Cc3ccccc3)CC2)nc2ccc(F)cc12,inactive
23,O=C(NC1CCCN(Cc2ccc(-c3cncnc3)cc2)C1)c1ccccc1 (stereo not given),inactive
